Data taken from PubChem BioAssay (NCI).
This is part of a sample that, as a whole, favours compounds with a hit. Of some 83,000 tested, about 20% had one in any assay.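 A percent growth of 40 corresponds to 60% growth inhibition; 0 means no net growth; -100 means all cells died. Active threshold: below 10.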 A number with no mark means an inactive call. Active and inactive are the calls of the source.

Tests used:
Assay in all cases: NCI-60 one-dose screen, 48 h (100 = growth as untreated, 0 = no growth, -100 = all killed)
Conditions in all cases: 10 µM unless noted
SR leukemia = system: SR leukemia
RPMI-8226 leukemia = system: RPMI-8226 leukemia
OVCAR-8 ovarian = system: OVCAR-8 ovarian
OVCAR-5 ovarian = system: OVCAR-5 ovarian
SK-OV-3 ovarian = system: SK-OV-3 ovarian
IGROV1 ovarian = system: IGROV1 ovarian
OVCAR-3 ovarian = system: OVCAR-3 ovarian
HS 578T breast = system: HS 578T breast
NCI/ADR-RES ovarian = system: NCI/ADR-RES ovarian
T-47D breast = system: T-47D breast
BT-549 breast = system: BT-549 breast
MDA-MB-435 melanoma = system: MDA-MB-435 melanoma
SW-620 colon = system: SW-620 colon
MCF7 breast = system: MCF7 breast
HCT-116 colon = system: HCT-116 colon
HCC-2998 colon = system: HCC-2998 colon
KM12 colon = system: KM12 colon
OVCAR-4 ovarian = system: OVCAR-4 ovarian

| SMILES | growth (SR leukemia) | growth (RPMI-8226 leukemia) | growth (OVCAR-8 ovarian) | growth (OVCAR-5 ovarian) | growth (SK-OV-3 ovarian) | growth (IGROV1 ovarian) | growth (OVCAR-3 ovarian) | growth (HS 578T breast) | growth (NCI/ADR-RES ovarian) | growth (T-47D breast) | growth (BT-549 breast) | growth (MDA-MB-435 melanoma) | growth (SW-620 colon) | growth (MCF7 breast) | growth (HCT-116 colon) | growth (HCC-2998 colon) | growth (KM12 colon) | growth (OVCAR-4 ovarian) |
| --- | --- | --- | --- | --- | --- | --- | --- | --- | --- | --- | --- | --- | --- | --- | --- | --- | --- | --- |
| COc1ccc(C(=O)c2cc(OC)c(OC)c(OC)c2)cc1/C=C/C(=O)c1ccc(OC)c(OC)c1 | 3.96% (active) | 8.82% (active) | 26.1% | 0.936% (active) | 38.4% | 29.7% | -22.1% (active) | 31.5% | 19% | 35.2% | 36.5% | 20% | 9.37% (active) | 17.3% | 10.4% | 45.9% | 9.37% (active) |  |
| NC(=S)NN=C1CCCCC1 | 72.1% | 68.8% | 68.6% | 104% |  | 83.7% | 38% | 82.3% | 72.6% |  | 85.6% | 88.8% | 69.1% | 15.9% | 8.08% (active) | 105% | 107% | 53.6% |
| O=C(/C=C/CN1CCOCC1)Nc1cc2c(Nc3cccc(Cl)c3F)ncnc2cc1OCCOC(F)F | 97.1% | 84.5% | 67.6% | 49.5% | 9.17% (active) | 6.79% (active) | 68.3% | 64.9% | 60.9% | 15.1% | 86% | 97.2% | 90.7% | 65.5% | 82.9% | 86.2% | 90.2% |  |
| COc1cccc2cc(-c3cc4ccccc4[nH]3)c(=NC(=O)c3ccc(Cl)cc3)oc12 | 62.7% | 76.1% | 53.8% | 85.9% |  | 53.7% | 67% | 70.8% | 53% |  | 62.7% | 33.1% | 7.3% (active) | 73.5% | 26.9% | 75.7% | 33.9% | 66.8% |
| O=S(=O)(NCCCNc1cc(-c2cn(-c3ccccc3)nc2-c2cccc(O)c2)ccn1)c1ccc(C(F)(F)F)cc1 | 8.04% (active) | 15.4% | 53% | 57.8% |  | 58.9% | 49.6% |  | 35% | 35.1% | 42.2% | 34.9% | 27.4% | 22% | 29% |  | 23.3% | 45.1% |
| O=c1oc2cc(OS(=O)(=O)c3ccccc3)c(Cl)cc2c2c1CCCCCC2 | 63.4% | 75.2% | 89.2% | 90.1% | 106% | 84.3% | 91.3% | 88.6% | 67.4% | 73.9% | 79.1% | 90% | 98.1% | 90.6% | 74.8% | 106% | 92.1% |  |
| CCCCC(N)(C(=O)O)C1CCCC1 (centres undefined) | 96.4% | 111% | 97.2% | 97.8% | 117% | 110% | 116% | 122% | 97.4% | 110% | 103% | 104% | 105% | 91.4% | 101% | 112% | 113% |  |
| CCN1C(=S)N(CC)C2Nn3c(s/c(=C4\C(=O)N(C)c5ccccc54)c3=O)=NC21 (centres undefined) | 22.6% | 36.8% | 54.5% | 67.5% |  | 53.3% | 20.2% | 48.8% | 6.63% (active) |  | 74.7% | -43.1% (active) | 41.1% | 29.8% | 7.36% (active) | 79% | 27.4% | 47.5% |
| COc1cc(NCCN=C(N)NC(N)=NC(C)C)c2ncccc2c1 | 74.8% | 73.3% | 87% | 80.2% |  | -4.12% (active) | 6.45% (active) |  | 99.4% | -5.22% (active) | 52.4% | 103% | 88.4% | -55.7% (active) | 28.1% | 82.9% | 29.9% | -40.1% (active) |
| Clc1ccc2c(c1)NC1(CCSc3ccccc31)n1nccc1-2 (centres undefined) | 91.6% | 94.6% | 100% | 92.6% | 111% | 102% | 94.6% | 110% | 98.6% | 101% | 97.4% | 110% | 102% | 102% | 89.4% | 97.3% | 102% |  |
| CCC1=C[C@@H]2CN(C1)Cc1c([nH]c3ccccc13)[C@@](C(=O)OC)(c1cc3c(cc1OC)N(C=O)[C@H]1[C@@](O)(C(=O)OC)[C@H](OC(C)=O)[C@]4(CC)[C@@H]5C[C@@H]5CN5CC[C@]31[C@@H]54)C2 | 9.37% (active) | -6.79% (active) | 8.45% (active) | 44.2% |  | 30.8% |  | 26.3% | -28.8% (active) | 97.5% | 47.9% | -57.1% (active) | 26.3% | 10.9% | 7.99% (active) | -13% (active) | 8.8% (active) | 47% |
| CCN1C(=O)/C(=c2\sc3n(c2=O)C2C(NN=3)N(CC)C(=S)N2CC)c2ccccc21 (centres undefined) | 91.8% | 105% | 100% | 107% |  | 100% | 103% | 99.8% | 103% |  | 98.8% | 88.4% | 102% | 82.8% | 103% | 104% | 102% | 88.7% |
| CCN1C(=O)N(CC)C2C1NN=c1s/c(=C3\C(=O)N(C4CCCC4)c4ccccc43)c(=O)n12 (centres undefined) | 0.0502% (active) | -0.279% (active) | 23% | 49.7% |  | 31.9% | -35.3% (active) |  | -22.8% (active) |  | 20% | -42.8% (active) | 28.5% | 21.4% | 0.802% (active) |  | 10.9% | 46.1% |
| C#CCN1C(=O)/C(=c2\sc3n(c2=O)NC2C(N=3)N(CC)C(=O)N2CC)c2ccccc21 (centres undefined) | 15.5% | 59.3% | 66.9% | 73.8% |  | 66% | 23.1% | 56.6% | 41.7% |  | 83.4% | -26.6% (active) | 41% | 42.2% | 27% | 100% | 46.8% | 51.9% |
| Cc1cc(N/C=c2\sc3ncnn3c2=O)no1 | 74.8% | 92.5% | 101% | 108% | 105% | 94.4% | 95.8% |  | 99.1% | 96.1% | 104% | 97.6% | 98.8% | 86.1% | 95.1% |  | 84.3% |  |
| O=C(CSc1nc(-c2ccc(Cl)cc2)cn1-c1ccc(Cl)cc1)c1ccc(Br)cc1 | 92.7% | 86.1% | 48% | 84.1% | 79% | 59.9% | 84.9% | 63.2% | 70.6% |  | 94.1% | 91.5% | 89.3% | 83.9% | 43.9% | 89.6% | 88.5% |  |
| NC(=O)c1cccc(N2Cc3ccccc3OC3=C2C(=O)c2c(O)ccc(O)c2C3=O)c1 | -5.71% (active) | -13.4% (active) | -41.9% (active) | -68.1% (active) |  |  | -94.2% (active) | 20.9% | 10% | -36.9% (active) | -56.8% (active) | -27.3% (active) | -66.6% (active) | -22.3% (active) | -69.1% (active) | -21.1% (active) | -48.9% (active) |  |
| COc1cc(C(=O)/C=C/c2cc(C(=O)c3cc(OC)c(OC)c(OC)c3)ccc2OC)ccc1N | -7.95% (active) | -9.87% (active) | 4.2% (active) | -54.1% (active) | 32.5% | -12.7% (active) | -53% (active) | 46.1% | 1.57% (active) |  | -51.3% (active) | 2.47% (active) | -57.3% (active) | 6.6% (active) | -73.8% (active) | -80% (active) | -57.2% (active) |  |
| Cc1ccc2nc(SCn3nnc4ccccc4c3=O)[nH]c2c1 | 112% | 94.4% | 109% | 89.5% | 103% | 83.7% | 104% | 107% | 88.8% |  | 105% | 101% | 90.6% | 87.2% | 97.1% | 95.5% | 161% |  |
